Reference: PubChem BioAssay AID1347426 (Functional Genomics Laboratory (NCATS/FGL), 2020)
Out of some 31,000 sequences screened, about 1,400 (4.5%) were called active. The sample as a whole holds a higher share of actives than the screen did. Values without a mark were called inactive.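 How the source made its calls: active means median seed-adjusted z-score above 1 or below -1; inactive means the rest.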

Assay: Novel Modifiers of Survival Motor Neuron (SMN) Protein: Gene Identification via Genome-wide siRNA Screen
Conditions: HEK293T SMN2-luciferase reporter, siRNA knockdown, 72 h; actives lie on both sides
From the text: Spinal muscular atrophy (SMA) is the most common neuromuscular autosomal recessive disorder and one of the leading genetic causes of infant death. SMA results from mutations inducing loss of function or deletion in the survival of motor neuron-1 gene (SMN1), leading to deficiency of the survival motor neuron (SMN) protein. Although a second nearly identical gene, SMN2, is retained in humans, its expression primarily produces an aberrantly spliced isoform that is largely unstable and quickly degraded. We performed a genome-wide RNAi screen using a cell-based reporter assay to identify genes and pathways that modulate SMN protein stability. The screen identified over 200 genes that led to the greatest increase or decrease in luciferase expression.
Using HEK293T cells stably expressing a luciferase reporter that combines the promoter and splicing based cassettes in tandem with the major portion of the native SMN2 cDNA with luciferase, we performed a genome-wide RNAi screen to identify modulators of SMN protein levels. Luciferase is expressed when full-length SMN protein is generated with luminescence signal proportional to SMN protein levels. Our luciferase-based reporter assay was used to screen Ambion Silencer Select Human Druggable Genome siRNA library (10418 genes, 3 unique siRNAs per gene) using lipid-based reverse transfection.
Briefly, 1 pmol of each siRNA was spotted to a well of a 384-well plate (Corning, Corning, NY) and 20 microL of serum-free DMEM containing […] of Lipofectamine RNAiMax (Life Technologies, Carlsbad, CA) was then added to each well. Transfected cells were maintained at 37 degrees C in 5% CO2 for 72 hours, 20 microL of ONE-Glo Reagent (Promega) was added to wells for luciferase quantification. Raw luminescence reads were normalized to Ambion(R) Silencer(R) Negative Control #2 siRNA, then log10 transformed. A robust statistical measure of median absolute deviation (MAD) to standardize siRNA activities from each screen. Common Seed Analysis was used to help prioritize clean hits as opposed to those appearing to arise from seed based off-target effects. Candidate modulators were defined as the genes having a MAD score greater than 1.0 or less than -1.0.

Row | Sequence | median seed-adjusted z-score
1 | ACACCAGGGUUGUCUACAATT against LCAT | 0.526
2 | CAUUCAUCUCAAUAAUUGATT against IL5RA | -0.357
3 | CCAAAGUGGGUGUCAACGATT against BGN | 0.376
4 | GCUUAUAGCUGCUACAAUUTT against MTMR1 | -0.0204
5 | GGUCUUGAAGUGUACCCUATT against ITGAV | 1.17 (active)
6 | ACUGGACAGUGGUAUCAGATT against UBASH3A | -1.1 (active)
7 | GAAUAUUCUCGAUUUAAUATT against PPP1R3D | 0
8 | CCUCAGAGCUCAAUCAUCUTT against CD5 | 0.0416
9 | AAAUCUUCUUUCGACAACATT against RAB37 | 0.0678
10 | AGACUGUAUUGCAGGGUGATT against MAFK | 1.73 (active)
11 | GACGUAACAUCAACAGAUATT against SV2B | -0.43
12 | CCACUCUCAUCAAAUCCGATT against MLL2 | -2.11 (active)
13 | CUACGUCUCGGGUCCAGAUTT against HOXA11 | -0.222
14 | GCAAGUACCUGUAAUUGAATT against KLF3 | 0.628
15 | GAUUUGGUUUCGUAACUUUTT against A2BP1 | 1.17 (active)
16 | CAGUUACUCUGGGAGUAUATT against PRPF3 | -0.289
17 | AGAAGGACGUGUCCAAGGATT against FOXC2 | -0.792
18 | GCAGUGUAUAGAACGAGAATT against RNGTT | -1.55 (active)
19 | CCAGACAGGAGGAACCAUATT against HDAC11 | 0.259
20 | CAACUACAACUGUGAGAUUTT against SF3A3 | -2.1 (active)
21 | CGGUCACAAUUUGCGCUGATT against ST8SIA3 | -0.848
22 | CAAGAAUUCCGAUUUCCAATT against GNGT2 | -0.289

Row | Sequence | median seed-adjusted z-score
23 | CAUGGGUGCUUAUAAGUCATT against IL1A | 1.12 (active)
24 | CCACUAAACUGCGAGAGAATT against CEBPD | -0.101
25 | GAGACGAGGAGGAAACUUUTT against DDX27 | -0.131
26 | CGAAAGGAAACCUAACGAATT against HIVEP2 | 0.294
27 | GGACUCAGACGAGUUUUAUTT against CYP11B1 | -0.199
28 | CCGGUAUUAGAAUCAAAGATT against POLS | -0.334
29 | CCACCAUCCUACAAGCCUUTT against CYP2S1 | -0.196
30 | GCCCGUCUAUGACAAGAAATT against RELB | 1.16 (active)
31 | GAUUACUGGUGCGAUGUUATT against L3MBTL4 | -0.189
32 | GAUCGAAUCUUUAAGGUCUTT against EIF2C1 | 0.215
33 | ACAAGACUUAUGCAAGAUATT against XRCC6BP1 | 0.128
34 | GGCUAACUACUGAGCUGAATT against C1RL | -0.148
35 | GGCUCAUAAUGGAGCAGGUTT against TIMM13 | -0.422
36 | GAUACGCUAUGAACUCUCATT against RCE1 | -1.19 (active)
37 | CAAGAGUUAUGGUCUGGGATT against GCM1 | 0.0197
38 | GCCUCUACAGCAGAAGAAATT against LAMB2 | 1.12 (active)
39 | CAACAUCUAUGAUUGGAAUTT against RFXANK | -0.0665
40 | GCAGACUCUCGACAUCCGATT against MAFK | 1.73 (active)
41 | GCUAUUUGCUGGCUACAAATT against POLR2J3 | -5.42 (active)
42 | CUGAGACCCUGUUGACUGATT against PGS1 | 1.36 (active)
43 | CCAUGAUCCUGUGGAUAAATT against HNRNPA2B1 | 1.33 (active)
44 | AGUUAGGCACAGUCAGACATT against POLD4 | 0.225

Row | Sequence | median seed-adjusted z-score
45 | CAUUAACCAGUGAACGCAATT against AADAT | 0.0891
46 | UGAGUAUGCCUACCUCAAATT against HNF4A | -0.0274
47 | GGAGGUGUUUUGUUCGGAUTT against SV2C | 0.183
48 | GACUUACUUAGAUAUGAGATT against ZNF568 | 0.501
49 | GGAUGUCUCAUUACACCAUTT against TGFBR3 | 0.285
50 | GUAUUGCCUUUGUCAAGAATT against SNX19 | 0.67
51 | CCUUCUCCGUGAUUGAGGATT against LGI4 | -0.239
52 | CACCUGUACUUAUCCCGAATT against MEGF10 | 0.622
53 | GAAGGAUUAGAAACCGCAATT against RNF144 | 0.0938
54 | GGUUGUUUUGGAAACCGAATT against NAT12 | -0.0807
55 | GGACCAUCGGGAUCAUCAATT against P2RX3 | -0.44
56 | CAAAAGGACAAAUCAACGATT against DDAH1 | 0.138
57 | GAGAUGCUGUGAGUAGGUATT against TTC9C | -0.571
58 | GGAUCGGAUGGAUAAGAAUTT against CTTN | -0.314
59 | GGCCGGAGAUUAUCCUCAATT against MIXL1 | -0.204
60 | GAGCAGCUCUUAAGCAACATT against SAPS1 | 1.16 (active)
61 | GACCCAGCCGAAUACAACATT against NDUFB4 | -0.697
62 | GAUCCACCUUAUACUCAUATT against EPS8 | 0
63 | CCCUCGAGCAUGUUCCAAATT against PRPF6 | -1.06 (active)
64 | GCCUACUGGUCAUUGAUCATT against GNMT | 0.0261
65 | CAUUUUCAGUCUUUAGAAATT against RNF34 | -0.0857
66 | GGCCUUACUUAUUUGUGGATT against MAP2K5 | 0.986

Row | Sequence | median seed-adjusted z-score
67 | CCAAGCAAAUAGUAGAAGATT against CYLC1 | 0.177
68 | GGAAAACUCGUGUCCAUCATT against FARP1 | -0.487
69 | GAGUUUCGCCUGCUACAGATT against CELSR3 | 0
70 | GCAUCGGCAUUGAAGGCUUTT against ALOX15B | 0.156
71 | GAAUAUUCUUGCAGAGUUUTT against WFDC5 | 0
72 | GGAAAGAGAACGAAUCGAATT against PPM1D | -0.66
73 | GUACUGUAGAGAAAGCGUATT against ZNF606 | 0.118
74 | GGAUCUGCAUAGUGACCAATT against PSMB1 | -0.35
75 | CCAAAGCUCUCAUCGGAGATT against GNS | 0
76 | GGUGUGAACUGCGAAGUGATT against NOTCH3 | 0.395
77 | GCAUCAAGAUUUUCCGCUUTT against SLC26A2 | -1.25 (active)
78 | GGACUCAGCAGGAUACAAUTT against FOXJ2 | -0.627
79 | GGAUACCCAAUGCAAAUUATT against MMP16 | 0.144
80 | GAAAACCCUUGUAAGUAUATT against ZNF354A | 0.401
81 | GACUCUGAAUGCUUGCUGUTT against MMS19 | 0.0142
82 | CCACUGCAACUGUAAUUCUTT against PROCA1 | -0.502
83 | GCAGAGUCACUUUGACAAUTT against CHRNG | 0.221
84 | CACGAAAUCAUGCAAAUCATT against RPL17 | -0.13
85 | CAUCAGAUCUUGAUCAGUUTT against NKTR | -1.1 (active)
86 | CAGCUGUAGUUCUAACUAUTT against ZNF23 | -0.106
87 | GCACGACUUUGUACUCAGATT against HES5 | -0.00853
88 | GCAAAACGGAGGAUUGAGATT against EIF5B | 1.68 (active)

Row | Sequence | median seed-adjusted z-score
89 | GGCUUAUACAAUGUCAACATT against HOXA7 | -0.129
90 | CAUUCUGACCGUGAACAAUTT against CTRB1 | -0.214
91 | UGGUGUCAGUGGAUCGCUATT against GPR101 | -0.265
92 | CUCACCUACUGGAACCUGATT against ZBED4 | -0.553
93 | GAAUAUAUCUAAAUCGCAUTT against RORA | -0.144
94 | GCUGCGUCUCCCUUCCAAATT against GP1BB | -0.711
95 | GCCCUGAAGAUAUCGUGAATT against PARVG | 0.321
96 | CCUGGACCCUGAACUCACATT against LILRA4 | 0.109
97 | CUCUUCACGUCUGACCUGATT against HTR6 | -0.463
98 | GCCCUUACAGGGUAUCAAATT against DDX46 | -1.24 (active)
99 | GAAGGAGUUUGCACAGAAATT against DHDH | 0.522
100 | GAAGUAUGAAGAAGAAGUATT against KRT83 | 1.15 (active)
101 | GCCUAGAAUUUGUAUCCCATT against ATXN2 | 0
102 | GGACAUGUUCUACUCUUCATT against LRP5 | -1 (active)
103 | GCCGUUUCAUGUUUGUCUATT against TRPV1 | -0.12
104 | CAUCAUUACUGUUGAGGGATT against CSRP2BP | -0.526
105 | CAGAUGUUAUGGAUAUAAUTT against L2HGDH | -0.346
106 | GCAUGUACGACCAAUGUAATT against NR3C1 | -0.47
107 | CUGUGGUCUCUGUCUCUUATT against GPR75 | 0
108 | CAGUUAUACUCAGAAGAGATT against ZNF155 | 0.698
109 | CAAGAACUCGGAUAAUGAUTT against IL2RG | -0.155
